This note sets out measurements from publication PMC4552634, “A New Set of Chemical Starting Points with Plasmodium falciparum Transmission-Blocking Potential for Antimalarial Drug Discovery” (PLoS ONE, 2015).

SMILES strings stand for the structures. About 3,200 (25%) of roughly 13,000 compounds showed an effect of 50% or more. This is one part of the list.

The test system of the test is P. falciparum stage V gametocytes. On the set-up: BacTiter-Glo ATP luminescence viability of purified stage V gametocytes in 384-well plates, per cent inhibition versus DMSO. The following applies: 48 h, 5 µM; inhibitor.
As for `O=C(/C=C/c1ccccc1)N1CCOC(CCN2CCC(c3ccccc3)CC2)(c2ccc(Cl)c(Cl)c2)C1` (stereo not shown) [TCMDC-135350], the “% Inhibition” value was 15.63%.
Take `CNCc1ccc(CN(C)c2nc(N)c3cc(OC)c(OC)cc3n2)cc1` [TCMDC-131896]: the “% Inhibition” value is 48.14%.
Regarding `Cc1ccc2cc(C3NC(=O)c4ccccc4N3)c(Cl)nc2c1` (stereo not shown) [TCMDC-124480], the “% Inhibition” value was found to be -10.78%.
In the case of `CCNC(=O)N[C@@H]1CN[C@@H](C#Cc2cc3c(Nc4ccc(OCc5cccc(F)c5)c(Cl)c4)ncnc3s2)C1` [TCMDC-135409], the “% Inhibition” value was determined as -11.09%.
With `COc1ccc(C(=O)N2CCN(c3ccc([N+](=O)[O-])c(NC4CC4)c3)CC2)cc1Br` [TCMDC-123659] the figure was 105.4%; with `CC(C)N1CCN(C(=O)c2ccc(CNCCCN3CCN(c4cccc(Cl)c4Cl)CC3)s2)CC1` [TCMDC-136520], 62.19%.
In the case of `Oc1cccc(Nc2nc(NCc3ccco3)c3ccccc3n2)c1` [TCMDC-124014] it was 8.731%; in that of `CCc1cc2c(=O)c(-c3nc(C)cs3)c(N)oc2c(CN2CCCCC2)c1O` [TCMDC-124016], 0.6377%.
For the molecule `Cc1ccc(NC(=O)Nc2ccccc2)cc1-c1ccc(C(=O)Nc2ccncc2)cc1` [TCMDC-133701], the “% Inhibition” value is -4.063%.
With `COc1ccc(C2c3ccccc3-c3nc(N)nc(N)c3C2C)cc1` (stereo not shown) [TCMDC-137992], the “% Inhibition” value is 31.51%.
For the molecule `O=C(NC1CCN(CC2(c3ccccc3)CCCC2)CC1)c1[nH]ncc1Cl` [TCMDC-124836], the “% Inhibition” value turned out to be 56.38%.
With `CC1(C)N=C(N)N=C(N)N1c1ccc(Br)cc1` [TCMDC-123959], the “% Inhibition” value came to 18.18%.
Consider `O=C(Nc1cc2cc(-c3ccc(CN4CCCCC4)cc3)ccc2n2cnnc12)NC1CCCC1` [TCMDC-136882], for which the “% Inhibition” value was 63.39%.
As for `Cc1cc(Nc2ccc(C)c(Cl)c2)n2nc(C(F)(F)F)nc2n1` [TCMDC-124919], the “% Inhibition” value is listed as -6.645%.
On to `CCCC(C)N(Cc1ccc(C(C)(C)C)cc1)C(=O)c1ccc(OC)cc1` (stereo not drawn) [TCMDC-139782], for which the “% Inhibition” value is 14.81%.
As for `COc1ccc(CC(=O)NC(CCN2CCC3(CCc4ccccc43)CC2)c2ccc(Cl)c(Cl)c2)cc1` (stereo not shown) [TCMDC-141762], the “% Inhibition” value was -72.25%.
As to `COc1ccc(CNCc2ccc(-c3ccc(-c4nc5cc(C(F)(F)F)ccc5[nH]4)s3)cc2)cc1.O=C(O)C(F)(F)F` [TCMDC-132719], the “% Inhibition” value is -32.49%.
As to `COc1ccc(CNCc2ccccc2)cc1-c1ccc(S(=O)(=O)NCCN2CCCC2)s1` [TCMDC-132257], the “% Inhibition” value worked out at 102.1%.
For the molecule `O=C(Nc1ccc(OC2CCN(Cc3ccsc3)C2)c(Cl)c1)c1ccsc1` (stereo not drawn) [TCMDC-133947], the “% Inhibition” value is reported as 1.522%.
As for `O=C(Nc1ccc2c(c1)CCCN2S(=O)(=O)c1cccs1)c1cc([N+](=O)[O-])ccc1Cl` [TCMDC-125153], the “% Inhibition” value is 96.55%.
For the molecule `CC(=O)Nc1ccc(CN(Cc2ccc(C)cc2)Cc2cccc(Oc3ccccc3)c2)cc1` [TCMDC-140147], the “% Inhibition” value was determined as 4.246%.
In the case of `N#Cc1ccc2c(c1)CCN(CCC1CCC(NC(=O)/C=C/c3c[nH]c4ccc(F)cc34)CC1)CC2` (stereo not shown) [TCMDC-139667], the “% Inhibition” value was determined as -9.203%.
For `OC(CNc1cccc(Cl)c1)Cn1c2ccc(Cl)cc2c2cc(Cl)ccc21` (stereo not shown) [TCMDC-125716], the “% Inhibition” value was 20.85%.
`COc1ccccc1NC(=O)Nc1cccc(-c2ccc(-c3nc4cccc(C)c4[nH]3)s2)c1` [TCMDC-133200]: the “% Inhibition” value is listed as 0.164%.
With `CCC1(C)N=C(N)N=C(N)N1c1ccccc1` (stereo not shown) [TCMDC-131294], the “% Inhibition” value was 1.322%.
For `Fc1ccc(-c2cc(NCCCn3ccnc3)nc(-c3cccnc3)n2)cc1` [TCMDC-123785], the “% Inhibition” value is listed as 9.204%.
With `Cc1[nH]c(C)c(-c2ccc(/C=C/c3ccccn3)cc2)c(=O)c1Cl` [TCMDC-135787] the figure was 58.19%; with `CCc1ccc(C2CCN(CCCCNC(=O)c3ccc(NC(=O)c4ccc(Cl)cc4)cc3)CC2)c(OC(C)=O)c1` [TCMDC-138648], 96.99%.
As for `COc1ccc2nccc([C@@H](O)CN3CCC(NCc4nc5ccc(F)cc5[nH]4)CC3)c2c1` [TCMDC-140651], the “% Inhibition” value is reported as -60.2%.
For the molecule `Oc1cc(Nc2ccnc3cc(-c4cccc(CN5CCOCC5)c4)ccc23)c(F)cc1Cl` [TCMDC-138434], the “% Inhibition” value stood at 12.33%.
In the case of `O=C(Nc1ccc(Cl)cc1)Nc1cccc(-c2ccc(-c3nc4ccc(F)cc4[nH]3)cc2)c1` [TCMDC-133183], the “% Inhibition” value came out at 78.47%.
On to `CCc1ccc(CN2CCC(CN(C(=O)c3ccccc3)c3ccc(Cl)cc3)CC2)cc1` [TCMDC-135382], for which the “% Inhibition” value is 136.1%.
Consider `Cc1cccc2[nH]c(-c3ccc(-c4ccc(CN5CCN(CC6CCCN(C)C6)CC5)cc4)cc3)nc12` (stereo not shown) [TCMDC-133898], for which the “% Inhibition” value stood at 93.25%.
`COc1ccc(CN(C)CCCOc2ccc(NC(=O)C=Cc3ccc(C(C)(C)C)cc3)cc2)cc1OC` [TCMDC-138277]: the “% Inhibition” value is listed as -85.5%.
Consider `CC1CN(c2cnn(Cc3cccc(NC(=O)Nc4ccc(F)cc4[N+](=O)[O-])c3)c(=O)c2Cl)CC(C)N1` (stereo not drawn) [TCMDC-141934], for which the “% Inhibition” value came out at 17.4%.
`CCNc1cc(C(=O)N[C@@H](Cc2ccccc2)[C@H](O)CN[C@H](C)C(C)(C)C)cc(N2CCCCS2(=O)=O)c1` [TCMDC-135194]: the “% Inhibition” value was found to be 4.242%.
In the case of `CCn1c(-c2cc(C)on2)nc2cnc(Oc3ccc(C(=O)N4CC(=O)N(C)C4C(C)(C)C)cc3)cc21` (stereo not shown) [TCMDC-134940], the “% Inhibition” value was 2.551%.
For the molecule `CS(=O)(=O)Nc1ccc(OCCCCCCOc2ccc(NS(C)(=O)=O)cc2)cc1` [TCMDC-137531], the “% Inhibition” value was found to be 17.32%.
Consider `CC(CN1CCN(C)CC1)C(=O)Nc1ccc(-c2cccc(-c3nc4ccc(C(F)(F)F)cc4[nH]3)c2)cc1` (stereo not shown) [TCMDC-137149], for which the “% Inhibition” value came to 40.39%.
In the case of `COc1ccc(CCNC(=O)c2cc(C)ccc2O)cc1-c1ccc(C(C)(C)C)cc1` [TCMDC-136184] it was 6.315%.
Regarding `CN1CCCc2ccc(NC(=O)C=Cc3ccc(-c4ccc(F)cc4F)o3)cc2C1` [TCMDC-134124], the “% Inhibition” value stood at 39.53%.
In the case of `Cc1ccc(O)cc1Nc1ccnc2ccc(-c3cccc(CN(C)C)c3)cc12` [TCMDC-138481] it was 38.94%; in that of `O=C(/C=C/c1ccc(Cl)c(Cl)c1)NCCCCCN1CCC(NC(=O)Nc2cc(Cl)cc(Cl)c2)CC1` [TCMDC-135727], -63.17%.
